From PubChem BioAssay (NCATS)
Values joined by “and” are separate entries in the source; they are usually repeats but may differ in a detail not shown here. Equal entries are not always repeated. Records with an inconclusive call do not appear. Entries that show only a call come without a potency. Active and inactive are the calls of the source. Calls come from the whole dose curve; as a rule, active = well fitted curve in the direction sought with a large enough effect; inconclusive = small, poorly fitted or top-dose-only effect, or another doubt; inactive = no such curve, though single readings can be large; an effect the other way counts as inactive or inconclusive.

Tests used:
[1] = P-glycoprotein substrates identified in KB-3-1 adenocarcinoma cell line, qHTS therapeutic library screen (AID 1346986); note: nearly all actives have a fitted effect of over 60% in size;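 note: potency is for cytotoxicity meaning loss of cell viability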
Procedure, shortened: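 Resistance attributable to P-gp was assessed by comparing AC50 in KB-8-5-11 with parental KB-3-1 and by tariquidar reversal. Cells were exposed 72 h and viability read by CellTiter-Glo.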

[2] = P-glycoprotein substrates identified in KB-8-5-11 adenocarcinoma cell line, qHTS therapeutic library screen (AID 1346987); note: nearly all actives have a fitted effect of over 65% in size
Procedure, shortened: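 Steps: plate 500 KB-8-5-11 cells/well in DMEM + 10% FCS (colchicine removed); pin compounds in dose-response; incubate 72 h, 37 degree C, 5% CO2; add CellTiter-Glo, 5 min; read luminescence.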
Potency is the fitted concentration of half-maximal effect.

Row | Structure (SMILES) | Potency [1] | Potency [2] | outcome [1] | outcome [2]
1 | C1=C/COCc2cc(ccc2OCCN2CCCC2)Nc2nccc(n2)-c2cccc(c2)COC/1 | 4.61 µM (active) | 4.61 µM (active) and 7.31 µM (active) | – | –
2 | C/C=C(/C=C(C)/C=C/C=C/C=C(\C)C(=O)C12OC1C(O)(CCO)NC2=O)C(=O)OC (stereo not drawn) | inactive | inactive | – | –
3 | COC(CCc1ccc(O)cc1)CC(=O)CCc1ccc(O)cc1 (stereo not drawn) | inactive | inactive | – | –
4 | COc1ccc2[nH]c(=O)c3c(c2c1)OC(C)(C)C=C3 | inactive | inactive | – | –
5 | CCC/C=C/C(=O)O[C@H]1CC(C)(C)CC2[C@@]13[C@H](O)C[C@]1(C)[C@@]2(CCC2[C@@]4(C)CC[C@H](O[C@@H]5O[C@H](C(=O)O)[C@@H](O)[C@H](O[C@@H]6O[C@H](CO)[C@H](O)[C@H](O)[C@H]6O[C@@H]6O[C@@H](C)[C@H](O)[C@@H](O)[C@H]6O[C@@H]6OC[C@](O)(CO)[C@H]6O)[C@H]5O[C@@H]5O[C@H](CO)[C@H](O)[C@H](O)[C@H]5O)C(C)(C)C4CC[C@]21C)O[C@H]3O (stereo partly drawn) | – | – | inactive [at 9.29 µM] | inactive [at 9.29 µM]
6 | COc1ccc(S(=O)(=O)N2CCC[C@H]2C(=O)Nc2cc(C)cc(C)c2)cc1 | inactive | inactive | – | –
7 | COc1cc2c(cc1O)C1(Cc3ccc4c(c3C1O)OCO4)[N+](C)([O-])CC2 (stereo not drawn) | inactive | inactive | – | –
8 | CC1(C)C2CCC(CO[C@@H]3O[C@H](CO[C@@H]4OC[C@](O)(CO)[C@H]4O)[C@@H](O)[C@H](O)[C@H]3O)C1C2 (stereo partly drawn) | inactive | inactive | – | –
9 | O=C([C@@H](Cc1cccc(C(F)(F)F)c1)NS(=O)(=O)c1cc(F)c2c(c1)CCNC2)N1CCCC1 | inactive | inactive | – | –
